In PubChem BioAssay (NCATS):
Values without a mark were called inactive. Calls follow the shape of the dose curve; as a rule, active = well fitted curve in the direction sought with a large enough effect; inconclusive = small, poorly fitted or top-dose-only effect, or another doubt; inactive = no such curve, though single readings can be large or run the other way.

These molecules were tested against Thyrotropin receptor (Homo sapiens) (UniProt P16473) (assay: qHTS Assay for Antagonists of the Thyroid Stimulating Hormone Receptor (AID 488980; also: 0% is about no effect)). Details: TSHR-expressing cells, cAMP antagonist read-out; series mostly up to 57.5 µM; activity, negative = inhibition: at the top concentration.
From the text: TSH is an alpha/beta heterodimeric glycoprotein hormone secreted from the anterior pituitary gland which belongs to the glycoprotein hormone family. The actions of TSH are mediated by a seven-transmembrane receptor, which upon TSH binding couples preferentially to the G-alpha (s) protein (Gs), resulting in activation of adenylate cyclase and increase in cyclic adenosine 3', 5' monophosphate (cAMP). The TSH receptor (THSR) is mainly expressed in thyroid follicular cells and regulates their growth and function. This cell based assay was conducted on a TSHR transfected HEK 293 cell line, measuring cAMP stimulation using antibody-based Homogeneous Time Resolved Fluorescence (HTRF).
Our goal is to identify small molecules that will inhibit (antagonize) the thyroid-stimulating hormone receptor (TSHR), a member of the 7 transmembrane-spanning receptor (7TMR) family of cell surface receptors. TSHR-mediated hyperthyroidism is important in thyroid pathology. The development of small molecule antagonists of TSHR may lead to therapeutic approaches for TSHR-mediated hyperthyroidism caused by constitutively activating mutations or stimulating auto-antibodies associated with Graves' disease. Graves' disease is the leading cause of hyperthyroidism and is caused by autoantibodies that stimulate TSHR (TsAbs) causing thyroid growth and unregulated overproduction of thyroid hormones and existing treatments have liabilities (agranulocytosis). In addition, TSHRs are known to be expressed in multiple extrathyroidal tissues including bone, brain, kidney, testis, fat and cells of the immune system but the role of the TSHR in these tissues is not clear. Therefore, TSHR antagonists/inverse agonists could be used as probes of extrathyroidal TSHR function. Finally, TSHR inverse agonists, which are a subclass of antagonists that inhibit agonist-independent (or basal or constitutive) TSHR signaling, could be used to inhibit TSH-independent signaling in patients with recurrent or metastatic thyroid cancer who are receiving thyroid hormone to suppress TSH.
An anti cAMP antibody contains a fluorescent cryptate tag (excitation 337 nm; emission 620 nm) and the acceptor is cAMP-d2 (excitation 620 nm; emission 665 nm). When antibody and cAMP-d2 interact and are excited by a 337 nm light, a FRET occurs resulting in emission at 665 nm. The assay is competition between cAMP-d2 and cAMP (from the cell lysate). The homogeneous protocol allows for one step dispense after stimulation that is automation friendly.
Step, Parameter, Value, Description
1, Cells, 3 uL, 2000 TSHR freshly harvested cells/well 1536 TC treated White solid bottom plate (Cells resuspended in 10 mM HEPES buffered HBSS and 70 uM RO 20-1724)
2, Compound, 23 nL, Libraries and controls
3, Compound, 1 uL, EC80 TSH (4 nM final)
5, Reagent, 2 uL, cAMP antibody diluted 1:20 in lysis buffer
6, Time, 30 minutes, Room temperature
7, Detector, HTRF settings, Viewlux

Thyrotropin receptor (Homo sapiens), sequence (P16473 whole entry, looked up): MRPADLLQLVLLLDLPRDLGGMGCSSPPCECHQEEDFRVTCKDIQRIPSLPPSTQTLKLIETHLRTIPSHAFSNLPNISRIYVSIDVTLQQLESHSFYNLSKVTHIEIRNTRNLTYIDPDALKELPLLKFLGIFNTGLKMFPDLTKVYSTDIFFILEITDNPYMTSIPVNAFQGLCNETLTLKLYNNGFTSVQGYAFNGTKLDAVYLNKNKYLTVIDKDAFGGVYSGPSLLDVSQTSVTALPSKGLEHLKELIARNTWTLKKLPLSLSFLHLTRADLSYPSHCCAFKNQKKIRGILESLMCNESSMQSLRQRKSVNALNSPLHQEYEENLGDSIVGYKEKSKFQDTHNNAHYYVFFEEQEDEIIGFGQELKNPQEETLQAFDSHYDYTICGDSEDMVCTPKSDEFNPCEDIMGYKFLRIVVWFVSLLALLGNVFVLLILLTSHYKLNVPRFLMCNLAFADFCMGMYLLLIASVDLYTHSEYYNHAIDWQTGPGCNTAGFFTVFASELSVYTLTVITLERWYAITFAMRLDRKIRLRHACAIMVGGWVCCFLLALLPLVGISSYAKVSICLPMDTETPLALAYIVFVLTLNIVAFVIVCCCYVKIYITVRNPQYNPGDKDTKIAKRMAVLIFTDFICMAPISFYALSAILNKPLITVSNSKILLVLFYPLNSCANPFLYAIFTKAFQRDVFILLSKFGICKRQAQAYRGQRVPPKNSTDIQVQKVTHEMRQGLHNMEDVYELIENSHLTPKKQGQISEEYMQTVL

SMILES | activity, negative = inhibition [%]
O=C1NC(=O)C(c2ccccc2)(c2ccccc2)N1 | -0.814
CC(C)NCC(O)COc1cccc2[nH]ccc12 (stereo unspecified) | -0.837
CC/C(=C(\c1ccccc1)c1ccc(OCCN(C)C)cc1)c1ccccc1 | 0.414
CCN(CC)C(=O)c1ccc(O)c(OC)c1 | -1.17
O=c1cc(-c2ccc(O)cc2)oc2cc(O)cc(O)c12 | -1.48
COC(=O)[C@@H]1[C@H]2C[C@H]3c4[nH]c5ccccc5c4CCN3C[C@@H]2CC[C@@H]1O | -2.72
CCN(CC)CCOC(=O)c1ccc(N)cc1 | -1.67
CC(=O)N[C@@H](CS)C(=O)O | -0.0705
Clc1ccc(Cn2c(CN3CCCC3)nc3ccccc32)cc1 | -0.804
CCN1CCC[C@H]1CNC(=O)c1cc(S(N)(=O)=O)ccc1OC | -0.297
CC1=C(/C=C/C(C)=C/C=C/C(C)=C/C(=O)Nc2ccc(O)cc2)C(C)(C)CCC1 | -0.368
CCCNC(=O)NS(=O)(=O)c1ccc(Cl)cc1 | -0.197
CC(C)(C)c1ccc(C(O)CCCN2CCC(C(O)(c3ccccc3)c3ccccc3)CC2)cc1 (stereo unspecified) | -1.73
CC(=O)CCCCn1c(=O)c2c(ncn2C)n(C)c1=O | -0.203
CN(C)CCC(c1ccccc1)c1ccccn1 (stereo unspecified) | -0.219
O=C1NCC2(CCN(CCc3ccccc3)CC2)O1 | -0.879
CC(C)OC(=O)C(C)(C)Oc1ccc(C(=O)c2ccc(Cl)cc2)cc1 | -2.49
CC1(C)CCC2=C(O1)c1ccccc1C(=O)C2=O | 0.243
CCN(CC)CCNC(=O)c1ccc(N)cc1 | -1.89
O=C(O)CCc1nc(-c2ccccc2)c(-c2ccccc2)o1 | -1.25
O=c1c(-c2ccc(O)cc2)coc2cc(O)ccc12 | -0.329
CC(=O)c1ccc(S(=O)(=O)NC(=O)NC2CCCCC2)cc1 | -0.0548
COc1cccc(-c2cc(=O)c3ccccc3o2)c1N | -2.33
Cc1cccc(C)c1OCC(C)N (stereo unspecified) | 0.0403
COc1ccccc1N1CCN(CCCNc2cc(=O)n(C)c(=O)n2C)CC1 | -6.86
CCCCC1C(=O)N(c2ccccc2)N(c2ccccc2)C1=O | -0.819
